# Assay results taken from PubChem BioAssay AID624156 (Broad Institute, 2012).
# The campaign covered roughly 46,000 compounds. About 900 (2%) were called active. Inconclusive results (about 1%) are left out. The full list was thinned out, with actives kept by preference. Values without a mark were called inactive. Rule as the data show it: active = ROS induction above about 79% (passing the limit was not always enough); inconclusive = no clear call, values can overlap the other calls.
# Experiment: ROS inducers in U2OS cancer cells, primary screen, cell-based, H2DCF-DA fluorescence (AID 624156);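 also: 0% = DMSO vehicle median and 100% = reference compound median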
# Details: at 10 µM, active compounds read high
row,Structure (SMILES),ROS induction (% of piperlongumine)
1,Cc1ccc(C(=O)N/C(=C\c2ccccc2)C(=O)Nc2c(C)n(C)n(-c3ccccc3)c2=O)cc1,0.477%
2,O=C(NCc1cccnc1)c1cnn2c(C(F)F)cc(-c3ccccc3)nc12,170% (active)
3,O=C(N/N=C/c1cc(F)ccc1O)c1ccccc1O,-13.6%
4,COC(=O)C1=C[C@@H](O)[C@@H](O)[C@H](O[C@@H]2O[C@H](CO)[C@@H](O)[C@H](O)[C@H]2OC(=O)/C=C/c2ccccc2)C1,-5.34%
5,Nc1ncnc2nc(N3CCCCC3)[nH]c12,-11.8%
6,COc1ccc(CN(C)C[C@H]2Oc3ccc(NC(=O)Cc4ccccc4)cc3CC(=O)N([C@@H](C)CO)C[C@@H]2C)cc1,65.1%
7,COC(=O)c1c(C)nc(C)c(C(=O)OC)c1-c1csc(S(=O)(=O)/N=C/N(C)C)c1,-10.2%
8,C[C@@H]1CCCCO[C@H](CN(C)S(=O)(=O)c2cccs2)[C@@H](C)CN([C@H](C)CO)C(=O)c2cc(NC(=O)Nc3ccccc3)ccc2O1,37.3%
9,C[C@@H]1CN([C@H](C)CO)C(=O)Cc2cc(NS(=O)(=O)c3cn(C)cn3)ccc2O[C@@H]1CN(C)C(=O)Nc1ccccc1,-5.68%
10,O=C(Nc1ccccc1Cl)c1ccccc1S(=O)(=O)c1ccccc1[N+](=O)[O-],134% (active)
11,CNC(=O)NC(=O)CSc1ncnc2sc(-c3ccccc3)cc12,5.81%
12,Cc1cc(C(=O)Nc2cccc3c2O[C@@H](CN(C)Cc2ccc(C(=O)Nc4ccccc4N)cc2)[C@H](C)CN([C@@H](C)CO)C3=O)n(C)n1,29%
13,C=CC[C@]1(C(=O)NCC(O)CO)N=C(c2ccc(OCCCO)cc2)O[C@H]1c1ccccc1 (some centres undefined),30.5%
14,C[C@H]1CN([C@@H](C)CO)C(=O)Cc2cc(NS(=O)(=O)c3cccs3)ccc2O[C@@H]1CN(C)Cc1ccc(Oc2ccccc2)cc1,92.6% (active)
15,O=C1CSc2ccccc2N1Cc1ccc(Cl)cc1,2.65%
16,C[C@@H]1CN([C@H](C)CO)C(=O)Cc2cc(NC(=O)Cc3cn(C)c4ccccc34)ccc2O[C@@H]1CN(C)S(=O)(=O)c1ccccc1,18.9%
17,CC(C)NC(=O)N(C)C[C@H]1Oc2ccc(NS(=O)(=O)c3cn(C)cn3)cc2CC(=O)N([C@@H](C)CO)C[C@H]1C,1.5%
18,O=C1c2ccccc2S(=O)c2ccccc2S(=O)(=O)N1Cc1ccccc1 (centres undefined),205% (active)
19,C[C@@H]1CN([C@@H](C)CO)C(=O)c2cc(NC(=O)Cc3ccccc3)ccc2O[C@H]1CN(C)Cc1ccc(Cl)c(Cl)c1,44.7%
20,CCOC(=O)c1nnn2c3ccccc3c(=O)n(C)c12,38.4%

row,Structure (SMILES),ROS induction (% of piperlongumine)
1,CCN(CC)c1nc(C#N)nc(OC)n1,55.7%
2,CCC(C(=O)Nc1ccc(OC)c(OC)c1)n1c(C)c2cnn(-c3ccccc3)c(=O)c2c1C (centres undefined),6.12%
3,Cc1cccc(NC(=S)N2CCn3cccc3C2c2cccs2)c1 (centres undefined),-3.68%
4,COc1ccc(C=NCc2ccc(OC)c(OC)c2)cc1OC,12.4%
5,C[C@@H]1CN([C@H](C)CO)C(=O)c2cc(NS(=O)(=O)c3ccc(F)cc3)ccc2O[C@H]1CN(C)C(=O)Nc1cccc2ccccc12,6.38%
6,CCCNC(=O)Cn1c(=O)c2cccn2c2ccccc21,-9.02%
7,O=C(CSc1nc2c(sc3ccccc32)c(=O)n1Cc1ccccc1)NCCC1=CCCCC1,-2.88%
8,COc1ccc(/C=C(/NC(=O)c2ccccc2)C(=O)N2CC3(C)CC2CC(C)(C)C3)cc1 (centres undefined),1.8%
9,COc1ccc(CNCC2(c3ccccc3)CCCC2)cc1,4.91%
10,CNC[C@H]1Oc2ccc(NS(=O)(=O)c3cn(C)cn3)cc2C(=O)N([C@@H](C)CO)C[C@@H]1C,5.85%
11,COc1ccc(C#Cc2ccc3c(c2)[C@]2(C(=O)N3)[C@H](c3ccccc3OCCO)N3[C@H](c4ccccc4)[C@H](c4ccccc4)OC(=O)[C@H]3[C@@H]2C(=O)N2CCCCCCC2)cc1,-14.4%
12,Cc1cccc(N2CCN(C(=O)CC3(CC4=NS(=O)(=O)c5ccccc5N4)CCCC3)CC2)c1C,172% (active)
13,NC(=O)c1c(NC(=O)c2cnn3c(C(F)F)cc(-c4ccccc4)nc23)sc2c1CCCC2,12.4%
14,Cc1nn(C)cc1C(=O)c1ccccc1,36.5%
15,C[C@@H]1CN([C@H](C)CO)C(=O)Cc2cc(NC(=O)Nc3ccccc3)ccc2O[C@H]1CN(C)Cc1ccc(Cl)c(Cl)c1,13.3%
16,C[C@H](CO)N1C[C@H](C)[C@H](CN(C)C(=O)NC2CCCC2)Oc2ncc(-c3ccc(F)cc3)cc2C1=O,14.3%
17,C[C@H](CO)N1C[C@H](C)[C@H](CN(C)C(=O)Nc2ccc(F)cc2)Oc2ncc(-c3cc4ccccc4o3)cc2C1=O,130% (active)
18,CC(C)(C)n1ncc2c(=O)n(Cc3ccc(Cl)cc3)cnc21,-3.3%
19,Cc1nnc(SCc2cc(=O)[nH]c(N3CCN(Cc4ccccc4)CC3)n2)s1,-2.67%
